Screens from PubChem BioAssay.
Hits are enriched below; roughly 6.9% of the tested compounds scored in any of these assays.
Mdm2-MdmX inh: human Mdm2/MdmX binding inhibition; O15151+Q00987; SaOS-2 split-luciferase Mdm2/MdmX complementation, luminescence; inhibition, % at 8 µM; hit rate 3% among 330,000;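 active = inhibition of at least 50% at 8 µM in the primary screen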
Target sequence (O15151 whole entry, looked up): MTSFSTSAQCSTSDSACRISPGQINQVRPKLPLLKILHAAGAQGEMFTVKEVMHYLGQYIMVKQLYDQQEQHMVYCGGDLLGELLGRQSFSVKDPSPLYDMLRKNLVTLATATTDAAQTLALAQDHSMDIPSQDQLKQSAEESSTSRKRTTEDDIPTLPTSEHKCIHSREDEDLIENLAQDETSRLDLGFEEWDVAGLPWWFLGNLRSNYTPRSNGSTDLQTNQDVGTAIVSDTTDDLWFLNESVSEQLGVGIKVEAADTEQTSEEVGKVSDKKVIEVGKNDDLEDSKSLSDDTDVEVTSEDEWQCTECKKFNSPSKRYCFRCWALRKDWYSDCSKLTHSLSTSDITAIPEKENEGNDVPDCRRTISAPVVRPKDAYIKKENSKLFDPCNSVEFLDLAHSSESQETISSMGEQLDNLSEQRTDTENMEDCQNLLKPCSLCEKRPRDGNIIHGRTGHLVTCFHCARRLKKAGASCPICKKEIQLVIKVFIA
Target sequence (Q00987 whole entry, looked up): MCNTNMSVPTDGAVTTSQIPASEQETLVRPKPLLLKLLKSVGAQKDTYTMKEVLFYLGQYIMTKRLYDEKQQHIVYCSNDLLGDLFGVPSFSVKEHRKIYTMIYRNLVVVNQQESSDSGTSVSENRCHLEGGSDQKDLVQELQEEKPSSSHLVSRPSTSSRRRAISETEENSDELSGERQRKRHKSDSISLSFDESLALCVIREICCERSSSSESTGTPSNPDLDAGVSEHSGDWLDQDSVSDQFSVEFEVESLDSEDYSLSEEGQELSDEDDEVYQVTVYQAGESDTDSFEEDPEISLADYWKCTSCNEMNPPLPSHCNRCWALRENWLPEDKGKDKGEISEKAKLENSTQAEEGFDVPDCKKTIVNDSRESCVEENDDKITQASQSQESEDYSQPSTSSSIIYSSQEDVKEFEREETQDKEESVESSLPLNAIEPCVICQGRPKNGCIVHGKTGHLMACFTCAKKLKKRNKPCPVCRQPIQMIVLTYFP
CSC inhib: blocks cancer stem cells; hit rate 1.1% among 300,000; inhibition, % at 7.5 µM; cancer stem cell-like cells viability, luminescence; in the data active = inhibition above about 75%; tested in HMLE shEcad cells
NR3A LBD binder: modulates the human NR3A ligand-binding domain. NR3A LBD differential scanning fluorimetry, Tm shift; 0% = protein alone, 100% = glycine-bound protein. Tm shift relative to glycine control, % at 25 µM. hit rate 2.5% among 340,000. AID 1259313;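 active = melting temperature shift of at least 10% of the positive control shift, at one fixed dose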
SKKanGAS inh: blocks kanamycin growth of S. pyogenes SKKanGAS strain. BacTiter-Glo, 6 h. hit rate 1.3% among 300,000. AID 1662. inhibition, % at 7.5 µM;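 active = mean replicate score, as percent of positive control median, at least 50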;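 also: strain carries kanamycin resistance gene driven by streptokinase promoter and grows in 40 µg/ml kanamycin; loss of luminescence reflects streptokinase promoter inhibition or plain growth inhibition; 0% = median of DMSO wells and 100% = positive control at its reference dose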
Beta apoptosis: beta cell apoptosis inhibition. hit rate 0.8% among 300,000. protection from apoptosis, % (test concentration not listed). INS-1E cytokine-induced death, ATP luminescence, 48 h; percent of positive-control rescue, neutral wells zero;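 active = Every replicate reaches about 75%, or at least half do and their mean reaches it too, limit read from the data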;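 also: 0% = cytokine-treated negative control wells and 100% = positive control rescue; higher means more ATP so stronger rescue from cytokine killing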
MPTP block: inhibitors of mitochondrial permeability transition pore; isolated mouse mitochondria, Ca2+ swelling absorbance, 30 min; inhibition, % at 10 µM; hit rate 1.4% among 360,000; AID 602449;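 active = inhibition of 50% or more, scaled per plate between neutral and stimulator controls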;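 also: 0% = DMSO wells given calcium and 100% = 1 mM EGTA wells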
Mdm2-MdmX conf: human Mdm2/MdmX binding inhibition, confirmed | luminescent assay | hit rate 55% among 10,000 | shares compounds with Mdm2-MdmX inh | AID 489028 | inhibition, % at 8 µM; in the data active = inhibition above about 40%
Full FLuc ctr: inhibits full-length luciferase, flagging false Mdm2/MdmX hits | shares compounds with Mdm2-MdmX inh | SaOS-2 full-length luciferase counterscreen, luminescence | inhibition, % at 8 µM | hit rate 77% among 6,200 | AID 504607;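 active = mean inhibition at 8 µM reaching about 37%, which flags the compound as non-specific, limit read from the data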;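 also: p53-null SaOS-2 cells with luciferase driven by a doxycycline-inducible promoter; compound on cells about two nights before reading with doxycycline added after day one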
* = called active by the depositor; nt = not tested or not shown.

SMILES | Mdm2-MdmX inh | CSC inhib | NR3A LBD binder | SKKanGAS inh | Beta apoptosis | MPTP block | Mdm2-MdmX conf | Full FLuc ctr
COc1cccc(CC2(CO)CCCN(Cc3ccc(C)s3)C2)c1 (centres undefined) | 1 | 24 | -1 | -10 | 0 | 2 | nt | nt
N/C(=N\OC(=O)c1ccc2ccccc2c1)c1ccccn1 | 70* | 3 | -10 | -4 | -1 | -2 | 49* | 111*
COc1ccc(Cn2cnc3c4cc(F)ccc4n(C)c3c2=O)cc1 | 65* | 1 | 15* | -1 | -7 | 44 | 9 | nt
CCN(C(=O)C(C)N1C(=O)/C(=C/c2ccco2)SC1=S)C1CCS(=O)(=O)C1 (centres undefined) | 55* | 28 | -3 | 5 | -17 | 0 | 2 | nt
COc1ccc(C(=O)C(CN2CCCC2)c2ccccc2)cc1 (centres undefined) | 99* | 86* | 4 | 1 | -46 | 0 | 64* | 28
O=C(Nc1nnc(C2=COCCO2)o1)c1cccc([N+](=O)[O-])c1 | -15 | 9 | 2 | 1 | nt | -1 | nt | nt
Cc1ccccc1NS(=O)(=O)c1ccc2c3c(cccc13)C(=O)N2C | 53* | -10 | 2 | 15 | nt | 3 | 49* | 100*
CCN1CSC(=S)N(Cc2ccc(OC)cc2)C1 | 69* | 47 | 2 | 3 | -6 | 0 | 32 | nt
COc1ccc(C2c3ccc4ccccc4c3Oc3ncn(CCN(C)C)c(=N)c32)cc1 (centres undefined) | 91* | 16 | -10 | 0 | 7 | -3 | 43* | 64*
Oc1ccc(/C=N/Nc2ccccc2)cc1 | -10 | 16 | -1 | 4 | -1 | 2 | nt | nt
CCC(CC)C1C(C#N)=C(N)Oc2n[nH]c(C)c21 (centres undefined) | 52* | 12 | -2 | -6 | -4 | 1 | 3 | nt
Cc1ccc(SCCNC(=O)c2ccc(C)c(S(=O)(=O)Nc3cccc(C)c3)c2)cc1 | 32 | 25 | 7 | 19 | 5 | 17 | nt | nt
CC(C)(C)[C@H](N)C(=O)N[C@H]1CCC2C3CC=C4C[C@@H](O)CC[C@]4(C)C3CC[C@@]21C (some centres undefined) | 100* | 104* | -1 | nt | 52 | 2 | 100* | 52*
Cc1cccc(C)c1NC(=O)COC(=O)CCc1c[nH]c2ccccc12 | 19 | 3 | 0 | nt | 0 | 1 | nt | nt
CCN(c1ccc(NC(=O)COC(=O)CCC(=O)c2ccc(F)cc2)cc1)C(C)C | -9 | 0 | -3 | 1 | 3 | 9 | nt | nt
CCc1ccccc1NS(=O)(=O)Cc1ccccc1 | -13 | -11 | -1 | 2 | -2 | 0 | nt | nt
Cc1ccc(S(=O)(=O)/N=C2\SC(CC(=O)Nc3ccc(F)cc3)C(=O)N2c2ccccc2)cc1 (centres undefined) | 6 | 5 | 9 | 11 | -3 | 4 | nt | nt
C=CCc1cccc(CNn2cnnc2)c1O | -1 | -6 | 1 | -16 | 0 | 2 | nt | nt
O=C1CNC(=S)N1CCc1ccccc1Cl | 1 | -9 | -1 | 1 | -5 | 1 | nt | nt
COC(=O)c1c(NC(=O)Cc2cccs2)sc(C(=O)NC2CCCCC2)c1C | 55* | -4 | 0 | 4 | -2 | 0 | 1 | nt
COc1ccc(CCNc2cc(C)nc3c(-c4ccccc4)cnn23)cc1OC | 68* | nt | -8 | 30 | nt | -1 | 32 | nt
COCCN(Cc1nc2ccccc2c(=O)[nH]1)C(=O)COc1ccccc1-c1ccccc1 | 53* | nt | 13* | nt | nt | -1 | 43* | 86*
Cc1ccc(OCc2nnc(SCC(=O)Nc3nccs3)n2-c2ccccc2)cc1C | 55* | -13 | -4 | -4 | 3 | -1 | 25 | nt
O=C(CCCN1C(=O)/C(=C\c2ccco2)SC1=S)Nc1ccc2ccccc2c1 | 60* | 86* | 8 | 7 | -8 | 3 | 35 | 98*
C=CC[C@@H](CC(=O)N[C@@H](CO)Cc1ccccc1)C(=O)NC[C@@H](OC(=O)[C@@H](CC=C)Cc1ccc(F)cc1)c1ccccc1 | 52* | -11 | -3 | nt | 10 | 0 | 10 | nt
SMILES | Mdm2-MdmX inh | CSC inhib | NR3A LBD binder | SKKanGAS inh | Beta apoptosis | MPTP block | Mdm2-MdmX conf | Full FLuc ctr
NS(=O)(=O)c1ccc(S(=O)(=O)N2CCCC2)cc1 | -7 | -6 | -3 | 1 | -9 | -3 | nt | nt
CCCCN(C)S(=O)(=O)c1cc2c3c(c1)CCC(=O)N3CCC2 | 11 | -2 | 0 | -3 | -10 | -1 | nt | nt
N#CC1=C(N)Oc2cc(N)ccc2C1c1ccccc1F (centres undefined) | 56* | 48 | -1 | 6 | 6 | 0 | 52* | 67*
COc1ccc(-c2ccc(-c3noc(C)n3)c(OC)n2)cc1 | -24 | -8 | 1 | 6 | -4 | -2 | nt | nt
O=C(NCc1ccccc1)c1nc(S(=O)(=O)Cc2ccccc2)ncc1Cl | 74* | 52 | 3 | -9 | -10 | 2 | 67* | 4
O=C(CCN1C(=O)/C(=C/c2ccccc2Cl)SC1=S)NC1C=CS(=O)(=O)C1 (centres undefined) | 46 | -24 | 0 | 2 | -12 | -1 | nt | nt
CC(=O)c1c(C)oc2ccc(N(C(C)=O)S(=O)(=O)c3ccc(Cl)c([N+](=O)[O-])c3)cc12 | 98* | 35 | 0 | 9 | -9 | 0 | 95* | 57*
CC(C)CCn1nnnc1CN1CCN(c2ccccc2)CC1 | 30 | -8 | -2 | 8 | -2 | 0 | nt | nt
CC(C)(C)c1ccc(NC(=O)Cn2cnc3cc([N+](=O)[O-])ccc3c2=O)cc1 | 1 | -11 | 2 | -3 | nt | -2 | nt | nt
COc1ccc(-c2cc(C(F)(F)F)c(C#N)c(SCC(=O)Nc3nc(C)co3)n2)cc1 | 62* | nt | 0 | -5 | 6 | -1 | 23 | nt
CCC(C)Oc1cc(-c2ccnc(Nc3cccc(Cl)c3)n2)ccn1 (centres undefined) | 95* | -7 | -6 | 15 | -8 | 0 | 73* | 25
CCOC(=O)c1c(NC(=O)c2ccccc2N(C)S(=O)(=O)c2ccccc2)sc2c1CCCC2 | 55* | 69 | 0 | 3 | 25 | 3 | 60* | 66*
O=C(CSc1nc(-c2ccco2)cc(C(F)(F)F)n1)Nc1ccc2c(c1)OCO2 | 62* | 46 | -1 | -11 | -3 | 4 | 65* | 44*
CO[C@H]1CN(C)C(=O)c2cc(NC(=O)C3CCOCC3)ccc2OC[C@H](C)N(Cc2nccs2)C[C@H]1C | nt | nt | nt | nt | nt | -1 | nt | nt
Cc1sc2ncnc(N3CCC(C(=O)Nc4nc(-c5cccs5)cs4)CC3)c2c1C | 86* | -1 | -1 | 40 | 31 | 0 | 93* | 43*
Cc1c(C#N)c(NC(=O)CCl)n(Cc2ccccc2)c1C | 94* | 33 | -1 | 11 | 3 | 0 | 86* | 38*
C/C(=N\Nc1ncc(Br)cn1)c1cccc([N+](=O)[O-])c1 | -1 | -5 | 5 | -1 | nt | 1 | nt | nt
COC(=O)c1c(NC(=O)c2ccc([N+](=O)[O-])o2)sc2c1CCN(C(C)C)C2 | 97* | 29 | 0 | 57* | 8 | -1 | 98* | 48*
